# Measurements: PMC7819943, “Rice protein-binding microarrays: a tool to detect cis-acting elements near promoter regions in rice”
# Whole data set: some 68,000 sequences, median “fluorescence intensity (a.u.)” near 9,100, cut for the highest 2% near 16,000. The full list was thinned out, with the highest values kept by preference.
# Biological target: OsWRKY34 (Oryza sativa, UniProt Q0JBA9 1-250)
# Assay: protein-binding microarray (RPBM); PBS, 2% BSA, 51.3 ng/ul salmon testes DNA, 50 uM zinc acetate, 200 nM TF, 25 C, 1 h; high values mean tight binding
# Settings: protein: recombinant; tags: N-terminal polyhistidine and DsRed monomer fusion (pET32a); label: CyDye5-dUTP incorporated in the synthesized complementary strand; 3' TTTTT single-stranded linker to array surface; dsDNA, one strand shown
# Procedure, shortened: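 Transcription factors were made in E. coli BL21-CodonPlus as N-terminal fusions to a polyhistidine tag and DsRed, then purified on Ni–NTA. After primer extension with Cy5-dUTP and blocking with 2% BSA, a custom Agilent array was exposed for 1 h at 25 °C to 200 nM protein in PBS, 2% BSA, salmon testes DNA and 50 µM zinc acetate. Washed arrays were scanned on an Axon 4000B, and the binding signal is per-feature fluorescence intensity in arbitrary units.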
# OsWRKY34, sequence (Q0JBA9 entry or part of it): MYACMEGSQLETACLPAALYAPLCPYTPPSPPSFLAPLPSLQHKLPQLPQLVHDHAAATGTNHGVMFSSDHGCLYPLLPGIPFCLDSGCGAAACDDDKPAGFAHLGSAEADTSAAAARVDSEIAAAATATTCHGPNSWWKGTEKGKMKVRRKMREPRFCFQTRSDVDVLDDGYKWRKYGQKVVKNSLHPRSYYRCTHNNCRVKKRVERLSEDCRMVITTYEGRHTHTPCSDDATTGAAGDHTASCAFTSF
row,Sequence,binding signal
1,TCCGTTTCGTTTTATTTGACACCGTTGACTTTTTAGCACACGGAGTCACCTAGTGCAG,19500 fluorescence intensity (a.u.)
2,CTGCACCTAAAGCCTTTCAGAAAACTTTTCACCCTGTCAACGGAGTCACCTAGTGCAG,8740 fluorescence intensity (a.u.)
3,GGATGCTCTTGTGTTCTTGTTGTTGATTTGTATTGTGGATCGGAGTCACCTAGTGCAG,8240 fluorescence intensity (a.u.)
4,ATCTCTCTCATATTCCTTCGATCTGCAGCTTGTACGTTGGCGGAGTCACCTAGTGCAG,14500 fluorescence intensity (a.u.)
5,ATATATATGGATTAGGTTTGGATTGGGGATCATTTGTATGCGGAGTCACCTAGTGCAG,8360 fluorescence intensity (a.u.)
6,ATTTCTTTTTGTTGTGTTATCGTGTTGTTTCGTCACTAGTCGGAGTCACCTAGTGCAG,19600 fluorescence intensity (a.u.)
7,AATCTCCGTGGCGAGGGTGGGGTCGGAGGTGGTCATGTCGCGGAGTCACCTAGTGCAG,9290 fluorescence intensity (a.u.)
8,CCTGTGTGTTGGTGCTGTCGGTATGTGGGTGGTGGTATTTCGGAGTCACCTAGTGCAG,14600 fluorescence intensity (a.u.)
9,CGTTTGTACTGTGTGGTGGTTGGTGATTGGGTGTTGTGCCCGGAGTCACCTAGTGCAG,13900 fluorescence intensity (a.u.)
10,TTGGTTGTGTGTGTGCCGCCGCGAGCCCGTGACGGCGCCCCGGAGTCACCTAGTGCAG,9390 fluorescence intensity (a.u.)
11,ATATACATAAGCTTCTCGTGCACACACAAACTAACATAAACGGAGTCACCTAGTGCAG,8610 fluorescence intensity (a.u.)
12,TTGTACTACTATTTCTTCATGTTACATAATTCTCCTTGTTCGGAGTCACCTAGTGCAG,8540 fluorescence intensity (a.u.)
13,GGTTATTATATCTACAAAATTCTTGCACACCTCAGCAATGCGGAGTCACCTAGTGCAG,8090 fluorescence intensity (a.u.)
14,ATCGGAGACTGACTGAGTGAAGGTTGGTTGGTTCACACTTCGGAGTCACCTAGTGCAG,8750 fluorescence intensity (a.u.)
15,CCGTGCCCACCTGAGCTCGCTTCGCCGCCATTGGCAGCCTCGGAGTCACCTAGTGCAG,9100 fluorescence intensity (a.u.)
16,GGAGCACCTGTCGTGCGCTGCCGCCATGTACGCGGCGCCGCGGAGTCACCTAGTGCAG,8360 fluorescence intensity (a.u.)
17,CGCACACCACCGCCTACGTAGTAGCTCTGATCGGCGCTGTCGGAGTCACCTAGTGCAG,8250 fluorescence intensity (a.u.)
18,CCCGAACCCACCACCTCCGCCCATTTCCGCCTCCTCTCGACGGAGTCACCTAGTGCAG,9190 fluorescence intensity (a.u.)
19,GATGATGATGATTTTGGTAGGAGATATGGATCGTGTTGGTCGGAGTCACCTAGTGCAG,11300 fluorescence intensity (a.u.)
20,AGTAGTCCTTCAAGCTCCAATCATATACCCCTGATACTAACGGAGTCACCTAGTGCAG,8300 fluorescence intensity (a.u.)
21,AATGTTTGACACCGTTGACTTTTTAGTACGTGTTTGTCCACGGAGTCACCTAGTGCAG,30200 fluorescence intensity (a.u.)

row,Sequence,binding signal
1,AGCATCCGAATCCGGCCACCTCATCATCTCGCCTCGCTTCCGGAGTCACCTAGTGCAG,16900 fluorescence intensity (a.u.)
2,ACGCTGTTGTAATTCCAGATGTTGGTCAGTAGTCATTACTCGGAGTCACCTAGTGCAG,10700 fluorescence intensity (a.u.)
3,GTGGCGGCGGGTGGGGCCCATCTCATGGCTGCTGCCTCTGCGGAGTCACCTAGTGCAG,10800 fluorescence intensity (a.u.)
4,CTGTTCCGCCACCTACCACCGAGCCGTTGTCTCCCATGACCGGAGTCACCTAGTGCAG,10100 fluorescence intensity (a.u.)
5,GCTAGCGCTGCCGCCCTACTCTTGATCCTAAATATTCATTCGGAGTCACCTAGTGCAG,8210 fluorescence intensity (a.u.)
6,GATGGCGTACCAAAGTACTGGTAAAAACATCTTCAGTTTTCGGAGTCACCTAGTGCAG,22300 fluorescence intensity (a.u.)
7,TTATGCATCGATATATACCACATGTCAACCGATGAATTCACGGAGTCACCTAGTGCAG,9490 fluorescence intensity (a.u.)
8,TCTTCTGAGTTCTTGTGTTTTCATACGTGCCAATCAAATGCGGAGTCACCTAGTGCAG,8310 fluorescence intensity (a.u.)
9,GGTGGTTCTTGCTTCACACAATCTGGCGCGCTTCAGAACACGGAGTCACCTAGTGCAG,13300 fluorescence intensity (a.u.)
10,TCTTCGCAACTCCAAACTTCCCGAGCATCTTATCTTTGCACGGAGTCACCTAGTGCAG,8990 fluorescence intensity (a.u.)
11,ATCGTTTGGGGTCATTTTCTGCGGTTTGGTGGTGTTGTGCCGGAGTCACCTAGTGCAG,11100 fluorescence intensity (a.u.)
12,GTGTCTTGTGCGTTTGCTCTCTCGCGAACCATTCCACAGACGGAGTCACCTAGTGCAG,8380 fluorescence intensity (a.u.)
13,AAAATAGGCCAATAGGGTGTTGAGAGAAAAGGAGATATATCGGAGTCACCTAGTGCAG,17500 fluorescence intensity (a.u.)
14,GCCTCTCGTGGGCCGTCGCCGCCCACCCGCCCGGACACGTCGGAGTCACCTAGTGCAG,8380 fluorescence intensity (a.u.)
15,TTTTTTGTTTTTTCTTTGAATTCTTTCCTTACGATTTTTGCGGAGTCACCTAGTGCAG,13400 fluorescence intensity (a.u.)
16,ATTATTTTTGGTTGTTCTATTTATTTTCTTAAAATAATTCCGGAGTCACCTAGTGCAG,11300 fluorescence intensity (a.u.)
17,TTCTCCACCGCCGCCACCACCACCTCGCCTGGCCGGCCTCCGGAGTCACCTAGTGCAG,18000 fluorescence intensity (a.u.)
18,GGCCTATATATAACCATTGCTGTTGCCCTAAGAATGAATGCGGAGTCACCTAGTGCAG,9380 fluorescence intensity (a.u.)
19,GACCTACGTCACCACCTTGCATGTCCCACGCGGAGCTCCACGGAGTCACCTAGTGCAG,9230 fluorescence intensity (a.u.)
20,AAGACGAATGATCAAACACGTACTAAAAAAGTCAACGGTGCGGAGTCACCTAGTGCAG,11600 fluorescence intensity (a.u.)
21,AGTAATTTATGTTTGACTATTTTTTTAAAAATTTTTTATGCGGAGTCACCTAGTGCAG,10800 fluorescence intensity (a.u.)
